A selection: hits, their analogues and other compounds. The true share with any hit is near 19%.
TDP1 cell noCPT: qHTS for Inhibitors of human tyrosyl-DNA phosphodiesterase 1 (TDP1): qHTS in cells in absence of CPT | DT40 Tdp1-/- hTDP1 cells, no CPT, ATP luminescence, 48 h | Potency, µM (series often up to 46.2 µM), for the others: at the top dose activity change, negative = growth inhibition, usual class: inhibitors | 420,000 compounds, 15% hits | AID 686978, 2013; note: nearly all actives have a fitted effect of over 55% in size
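Camptothecin absent (DMSO only). Human TDP1-complemented DT40 knockout cells, 400 cells/well, 37 °C for minimum 48 hr; ATP measured via CellTiter-Glo, 30 min dark incubation, luminescence.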
KB-V1 MDR tox: qHTS assay for MDR1-selective chemotherapeutics: Primary screen using the drug-selected MDR subline cells KB-V1. KB-V1 MDR cells viability, CellTiter-Glo, 72 h. Potency, µM (top dose mostly 46.1 µM), usual class: cytotoxic. 400,000 compounds, 3.4% hits; note: nearly all actives have a fitted effect of over 60% in size
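Cytotoxicity toward P-gp-expressing KB-V1 cells was determined as loss of CellTiter-Glo luminescence after 72 h at 37 degrees C. Compounds were tested in quantitative HTS format across a concentration range, with curves fitted to normalized data.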
HT1080 IDH1KD tx: qHTS for induction of synthetic lethality in tumor cells producing 2HG: qHTS for the HT-1080-IDH1KD cell line. HT-1080 IDH1 knockdown viability, ATP luminescence, 48 h. Potency, µM (titrated, usually from 46.1 µM), for the others: at the top dose activity, negative = toxicity, hits mostly cytotoxic. 360,000 compounds, 2% hits;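 note: 0% = DMSO wells and -100% = cell-free medium wells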
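Assay cells: HT-1080 with IDH1 knockdown, 750 per well, RPMI/5% FBS. Exposure: 48 h at 37 °C following 2 h pre-incubation. Read: CellTiter-Glo luminescence; fitted concentration-response, curve class assigned.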
DT40 TDP1 CPT: qHTS for Inhibitors of human tyrosyl-DNA phosphodiesterase 1 (TDP1): qHTS in cells in presence of CPT; chicken DT40 Tdp1-/-;hTDP1 cells + 20 nM CPT, ATP luminescence, 48 h; Potency, µM (series often up to 46.2 µM), without a hit: top-dose activity change, negative = growth inhibition, actives largely listed as inhibitors; 420,000 compounds, 12% hits; note: nearly all actives have a fitted effect of over 55% in size
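Chicken DT40 Tdp1-/- cells complemented with human TDP1, 400 cells/well, exposed to compounds plus 20 nM camptothecin for at least 48 h at 37 C; viability read as ATP content by CellTiter-Glo luminescence.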
HT1080NT lethal: qHTS for induction of synthetic lethality in tumor cells producing 2HG: qHTS for the HT-1080-NT fibrosarcoma cell line. HT-1080-NT fibrosarcoma viability, CellTiter-Glo ATP luminescence, 48 h. Potency, µM (series often up to 46.1 µM), without a hit: top-dose activity, negative = less viability, most hits filed as cytotoxic. 360,000 compounds, 1.6% hits. AID 686970, 2013;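 note: NT is the 2HG producing partner of a matched IDH1 knockdown line; 0% = DMSO-treated cells and -100% = media-only wells without cells; nearly all actives have a fitted effect of over 55% in size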
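HT-1080-NT fibrosarcoma cells (2HG-overproducing), 750 cells/well in RPMI with 5% FBS, dosed after 2 h and incubated 48 h at 37C. CellTiter-Glo luminescence normalized to DMSO and no-cell wells; concentration-response curves fitted and classed.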
KB-3-1 tox: qHTS assay for MDR1-selective chemotherapeutics: Primary screen using the parental adenocarcinoma cell KB-3-1 | KB-3-1 viability, CellTiter-Glo ATP luminescence, 72 h | Potency, µM (series often up to 46.1 µM), actives largely listed as cytotoxic | 400,000 compounds, 1.4% hits | AID 1347075, 2019; note: nearly all actives have a fitted effect of over 60% in size
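Using CellTiter-Glo luminescence, growth of non-resistant KB-3-1 adenocarcinoma cells is assessed 72 h after pin-tool compound addition at 37 °C. Normalized responses across the concentration series yield fitted curves.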
Starred values were filed as active, the others as inactive. Calls come from the whole dose curve; as a rule, active = well fitted curve in the direction sought with a large enough effect; inconclusive = small, poorly fitted or top-dose-only effect, or another doubt; inactive = no such curve, though single readings can be large; an effect the other way counts as inactive or inconclusive. Unless noted, % is set by controls: 0 for no effect and ±100 for the full control effect; potency is the fitted concentration of half-maximal effect.

What do the screens show for `Cc1cc(C)nc(SCc2ccc(C(=O)NNC(=O)Nc3cccc(Cl)c3)cc2)n1`?
TDP1 cell noCPT: 13µM*; KB-V1 MDR tox: inactive; HT1080 IDH1KD tx: inconclusive; DT40 TDP1 CPT: 21µM*; HT1080NT lethal: inconclusive; KB-3-1 tox: inconclusive

How did Cc1ccc(S(=O)(=O)CCC(=O)NCc2ccc(Cl)cc2)cc1 do in these assays?
TDP1 cell noCPT: -14%; KB-V1 MDR tox: inactive; HT1080 IDH1KD tx: 1%; DT40 TDP1 CPT: 3%; HT1080NT lethal: 8%; KB-3-1 tox: inactive

What do the screens show for `CCOC(=O)C1CCN(c2ccc([N+](=O)[O-])c(C(C)=O)c2)CC1`?
TDP1 cell noCPT: inconclusive; KB-V1 MDR tox: inactive; HT1080 IDH1KD tx: 0%; DT40 TDP1 CPT: 9%; HT1080NT lethal: -1%; KB-3-1 tox: inactive

Results for COc1ccccc1-n1nnnc1SCC(=O)Nc1ccccn1 ?
TDP1 cell noCPT: 1%; KB-V1 MDR tox: 16µM*; HT1080 IDH1KD tx: 7%; DT40 TDP1 CPT: 5%; HT1080NT lethal: 6%; KB-3-1 tox: inactive

Results for Cn1c(=O)c2c(nc(NCc3ccco3)n2CCc2ccccc2)n(C)c1=O ?
TDP1 cell noCPT: 6.5µM*; KB-V1 MDR tox: inconclusive; HT1080 IDH1KD tx: -7%; DT40 TDP1 CPT: 7.3µM*; HT1080NT lethal: 0%; KB-3-1 tox: inactive

How did Cc1ccc(C(=O)Nc2cc3ccccc3oc2=O)cc1 do in these assays?
TDP1 cell noCPT: 3.7µM*; KB-V1 MDR tox: 4.1µM*; HT1080 IDH1KD tx: -16%; DT40 TDP1 CPT: 2.1µM*; HT1080NT lethal: -27%; KB-3-1 tox: 3.3µM*

Results for O=c1c2cnn(-c3ccccc3)c2ncn1Cc1ccccc1 ?
TDP1 cell noCPT: inconclusive; KB-V1 MDR tox: 21µM*; HT1080 IDH1KD tx: -17%; DT40 TDP1 CPT: 2%; HT1080NT lethal: -8%; KB-3-1 tox: inactive

How did CC(C)C(=O)Nc1ncc(Cc2ccc(Cl)cc2)s1 do in these assays?
TDP1 cell noCPT: inconclusive; KB-V1 MDR tox: inconclusive; HT1080 IDH1KD tx: inconclusive; DT40 TDP1 CPT: inconclusive; HT1080NT lethal: -13%; KB-3-1 tox: inactive

What do the screens show for `COc1cc2c(cc1OC)C(c1cccs1)N(C(=O)c1cccnc1)CC2` (configuration not stated)?
TDP1 cell noCPT: 2.9µM*; KB-V1 MDR tox: inconclusive; HT1080 IDH1KD tx: inconclusive; DT40 TDP1 CPT: 4.6µM*; HT1080NT lethal: -28%; KB-3-1 tox: 5.8µM*

How did C/C=C/c1ccc(OCc2cc(=O)n3cc(C)ccc3n2)c(OC)c1 do in these assays?
TDP1 cell noCPT: 18µM*; KB-V1 MDR tox: inactive; HT1080 IDH1KD tx: 9%; DT40 TDP1 CPT: inconclusive; HT1080NT lethal: 7%; KB-3-1 tox: inactive

How did CC(=O)OC1CC2C(C)(C)C(O)CCC2(C)C2CC[C@]3(C)C(=CC(=O)OC3c3ccoc3)C12C (some centres not stated) do in these assays?
TDP1 cell noCPT: -27%; DT40 TDP1 CPT: -21%

How did Cc1ccc(CNC(=O)C(c2ccccc2)c2ccccc2)cc1 do in these assays?
TDP1 cell noCPT: -25%; KB-V1 MDR tox: inactive; HT1080 IDH1KD tx: 11%; DT40 TDP1 CPT: -11%; HT1080NT lethal: 14%; KB-3-1 tox: inactive

Results for Cc1cc(C(=O)CSc2nc(N)cc(=O)[nH]2)c(C)n1CC1CCCO1 (configuration not stated) ?
TDP1 cell noCPT: 18µM*; KB-V1 MDR tox: inconclusive; HT1080 IDH1KD tx: -8%; DT40 TDP1 CPT: 16µM*; HT1080NT lethal: 3%; KB-3-1 tox: inconclusive

Results for O=C(NCc1cccnc1)C(=O)NCC1OCCN1S(=O)(=O)c1ccc(F)cc1 (configuration not stated) ?
TDP1 cell noCPT: -1%; KB-V1 MDR tox: inactive; HT1080 IDH1KD tx: 14%; DT40 TDP1 CPT: 6%; HT1080NT lethal: 12%; KB-3-1 tox: inactive

Results for CC(=O)Oc1cc2c(s1)CCN(C(C(=O)C1CC1)c1ccccc1F)C2 (configuration not stated) ?
TDP1 cell noCPT: -13%; DT40 TDP1 CPT: 6%

Results for CC(C)(C)NC(=O)C(c1ccncc1)n1c(=O)c(-c2cc3ccccc3[nH]2)nc2ccccc21 (configuration not stated) ?
TDP1 cell noCPT: 16µM*; KB-V1 MDR tox: inconclusive; HT1080 IDH1KD tx: inconclusive; DT40 TDP1 CPT: 23µM*; HT1080NT lethal: inconclusive; KB-3-1 tox: inactive

What do the screens show for `Oc1ccc2oc3c(c2c1C=NCc1ccncc1)CCCC3`?
TDP1 cell noCPT: -25%; KB-V1 MDR tox: inactive; HT1080 IDH1KD tx: inconclusive; DT40 TDP1 CPT: -24%; HT1080NT lethal: inconclusive; KB-3-1 tox: inactive

What do the screens show for `CCCCn1c(=O)c2oc3ccccc3c2n(CC(=O)Nc2cccc(Cl)c2)c1=O`?
TDP1 cell noCPT: -19%; DT40 TDP1 CPT: -29%

How did CCC(C)N(C(=O)COC(=O)c1cc([N+](=O)[O-])ccc1N)C1CCS(=O)(=O)C1 (configuration not stated) do in these assays?
TDP1 cell noCPT: 6%; KB-V1 MDR tox: inactive; HT1080 IDH1KD tx: 12%; DT40 TDP1 CPT: 6%; HT1080NT lethal: -3%; KB-3-1 tox: inactive

How did COc1ccc2c(-c3ccc(S(N)(=O)=O)cc3)c(-c3ccc(S(C)(=O)=O)cc3)sc2c1 do in these assays?
TDP1 cell noCPT: inconclusive; KB-V1 MDR tox: inactive; HT1080 IDH1KD tx: inconclusive; DT40 TDP1 CPT: 23µM*; HT1080NT lethal: 23µM*; KB-3-1 tox: inactive

Results for Cc1ccc(C)c(N2CCN(C(=O)CCC(=O)Nc3ccc4nc(N5CCCCC5)cc(C)c4c3)CC2)c1 ?
TDP1 cell noCPT: 12µM*; KB-V1 MDR tox: inactive; DT40 TDP1 CPT: 12µM*; KB-3-1 tox: inactive

Results for O=C(Nc1ccc(Cl)c(C(F)(F)F)c1)Nc1nnc(-c2ccncc2)s1 ?
KB-V1 MDR tox: inactive; KB-3-1 tox: inconclusive
